We go through 37 molecules from PubChem BioAssay (NCATS).

“And” between values parts separate entries of the source, which are not always exact repeats. Equal values may be shown once. Inconclusive results are not listed. Where a call stands in place of a potency, no number is given. Values without a mark were called inactive. The source made the active and inactive calls. Calls come from the whole dose curve; as a rule, active = well fitted cell-killing curve with a large enough effect; inconclusive = small, poorly fitted or top-dose-only effect, or effect the other way; inactive = no such curve, though single readings can be large or run the other way.
Potency is the fitted concentration of half-maximal effect.

A short description of the assay: Viability qHTS for spleen associated tyrosine kinase inhibitor (SYKi) naive MV4-11 cells (AID 1963823). Note: nearly all actives have a fitted effect of over 40% in size. The note with it: MV4-11 AML viability, CellTiter-Glo luminescence, 72 h; series mostly up to 45 µM. The method, boiled down:
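Compounds were dispensed acoustically onto plates, MV4-11 cells (SYKi-naive) added at 500 per well, and plates incubated 72 hr at 37 C. CellTiter-Glo was added and luminescence measured after 10 min.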
Consider `CCCCOc1cc(C(=O)OCCN(CC)CC)ccc1N`, for which the Potency entry was “inactive”.

For `O=C(CCCl)NCCc1ccccc1`, the Potency result is “inactive”.

For the molecule `CC1(C)S[C@@H]2[C@H](NC(=O)Cc3ccccc3)C(=O)N2[C@H]1C(=O)O` (tested in a mixture with another compound), the Potency entry was “inactive”.

On to `O=C1CC2(CCCC2)CC(=O)N1CCNCC1COc2ccccc2O1` (configuration not stated), for which the Potency result is “inactive”.

`Clc1cc(Cl)cc(CNc2ncncc2-c2ccc3c(c2)OCO3)c1`: the Potency is 20.6 µM (active).

`COc1ccc(CCN2CCC(Nc3nc4ccccc4n3Cc3ccc(F)cc3)CC2)cc1`: the Potency was 4.22 µM (active).

For the molecule `O=C(CO)[C@@H](O)[C@H](O)[C@@H](O)CO`, the Potency result is “inactive”.

Turning to `Cc1cc(O)cc2c1[C@]1(C)CC[C@H]3C(C)(C)CCC[C@]3(C)[C@H]1C2`, the viability (% of control) is 65.3% [at 4.97 µM].

Take `NC(=O)c1ncn([C@@H]2O[C@H](CO)[C@@H](O)[C@H]2O)c1O`: the Potency entry is “inactive”.

For `O=C1OC(CN2CCOCC2)CN1/N=C/c1ccc([N+](=O)[O-])o1` (configuration not stated), the Potency result was “inactive”.

For the molecule `CC[C@H](CC[C@@H](C)[C@H]1CC[C@H]2[C@@H]3CC=C4C[C@@H](O)CC[C@]4(C)[C@H]3CC[C@]12C)C(C)C`, the Potency entry is “inactive”.

`CC(C)NCCCC1(C(N)=O)c2ccccc2-c2ccccc21`: the Potency entry was “inactive”.

For `CN(C)CCNC(=O)NC[C@H]1CC[C@@H]2[C@H](O1)c1cc(C(F)(F)F)ccc1N[C@H]2c1ccccc1`, the Potency was 0.148 µM (active).

Consider `COc1ccc([C@@H]2Sc3ccccc3N(CCN(C)C)C(=O)[C@@H]2OC(C)=O)cc1`, for which the Potency result was “inactive”.

Turning to `CC(C)COCC(CN(Cc1ccccc1)c1ccccc1)N1CCCC1` (configuration not stated), the Potency is 13.3 µM (active) and 14.8 µM (active).

On to `Cc1ccc(S(=O)(=O)Cc2nc(-c3ccc(C(=O)NCc4cccnc4)cc3)oc2C)cc1`, for which the Potency was 0.0118 µM (active).

In the case of `CC/C=C(\C(=O)N[C@@H]1C(=O)N2C(C(=O)OCOC(=O)C(C)(C)C)=C(COC(N)=O)CS[C@H]12)c1csc(N)n1`, the Potency result is “inactive”.

As for `CCN(CC)CCCC(C)Nc1c2ccc(Cl)cc2nc2ccc(OC)cc12` (configuration not stated), the Potency is 4.22 µM (active) and 2.82 µM (active).

Turning to `COc1cc(C(=O)O)ccc1NC(=O)[C@@H]1N[C@@H](CC(C)(C)C)[C@](C#N)(c2ccc(Cl)cc2F)[C@H]1c1cccc(Cl)c1F`, the Potency is 6.61 µM (active).

With `CC(=O)OCC1=C(C(=O)O)N2C(=O)[C@@H](NC(=O)Cc3cccs3)[C@H]2SC1`, the Potency result was “inactive”.

On to `CC[C@]1(O)C[C@@H]2CN(CCc3c([nH]c4ccccc34)[C@@](C(=O)OC)(c3cc4c(cc3OC)N(C)[C@H]3[C@@](O)(C(=O)OC)[C@H](OC(C)=O)[C@]5(CC)C=CCN6CC[C@]43[C@@H]65)C2)C1`, for which the Potency was 211 nM (active) and 36.6 nM (active).

Consider `Cc1c[nH]c2ncnc(N3CCC(CN)(C(=O)Nc4cccc(OC(=O)N(C)C)c4)CC3)c12`, for which the Potency was 517 nM (active) and 662 nM (active).

As for `Cc1cnc(NC(=O)c2cc(Oc3cnc(C(=O)N(C)C)nc3)c3cc(C)oc3c2)cn1`, the Potency result was “inactive”.

In the case of `CN1C(CCl)Nc2cc(Cl)c(S(N)(=O)=O)cc2S1(=O)=O` (configuration not stated), the Potency entry is “inactive”.

For `COc1ccc(C(=O)NCc2ccc(OCCN(C)C)cc2)cc1OC`, the Potency result is “inactive”.

Consider `OCCN1CCN(CCCN2c3ccccc3Sc3ccc(Cl)cc32)CC1`, for which the Potency is 11.9 µM (active).

Turning to `CSc1ccc2c(c1)N(CCC1CCCCN1C)c1ccccc1S2` (configuration not stated), the Potency was 15 µM (active).

With `COc1ccc(CNc2nc(N(CCO)CCO)nc3c2ncn3C(C)C)cc1`, the Potency is 4.11 µM (active).

As to `CC(C)n1nc(-c2cc3cc(O)ccc3[nH]2)c2c(N)ncnc21`, the Potency is 0.116 µM (active).

`COc1ccccc1OCC(O)CO` (configuration not stated): the Potency result was “inactive”.

For the molecule `COc1cc(Cc2cnc(N)nc2N)cc(OC)c1OC`, the Potency result is “inactive”.

For `COc1ccc2nc3n[nH]c(C)c3c(NCCOCCO)c2c1`, the Potency is 18.4 µM (active) and 9.34 µM (active).

On to `CCCNC(C)(C)COC(=O)c1ccccc1`, for which the Potency entry is “inactive”.

Regarding `CCN(c1cc(C#CCN2CCOCC2)cc(C(=O)NCc2c(C)cc(C)[nH]c2=O)c1C)C1CCC(N(C)CCOC)CC1` (configuration not stated), the Potency entry was “inactive”.

Turning to `CCN(CC)CCOC(=O)c1ccc(N)cc1`, the Potency entry is “inactive”.

`C[C@@H]1CCN(C(=O)[C@H](CCCN=C(N)N)NS(=O)(=O)c2cccc3c2NC[C@H](C)C3)[C@@H](C(=O)O)C1`: the Potency result is “inactive”.

For the molecule `CC[C@]12C=CCN3CC[C@@]4(c5cc([C@@]6(C(=O)OC)C[C@H]7C[C@@H](C(C)(F)F)CN(Cc8c6[nH]c6ccccc86)C7)c(OC)cc5N(C)[C@H]4[C@@](O)(C(=O)OC)[C@@H]1OC(C)=O)[C@@H]32`, the Potency is 0.0555 µM (active).
